This is an account of results in the supplement of paper PMC7411054.

Where a name gives a salt, the structure may show the parent alone.

What all share (conditions): treatment time: 24 h
Assay [1] has as its system A549-ACTB-RAB5A. Put plainly: lowest phenotypically active concentration; higher = less potent. The gist of the method:
(§1)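 Phenotypic activity depended on meeting both a deviation and a reproducibility criterion. The fifteen gene-edited A549, HepG2 and WPMY1 reporter lines were treated at 0.3, 1, 3 or 9 µM for 24 h, four wells each, then imaged live with features normalised to solvent control wells. Deviation required ≥3 of 4 wells past the 95th percentile of control Euclidean distances, and reproducibility a median replicate Pearson correlation above the 95th percentile of non-replicates.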

In assay [2] the test system is A549-GM130-SQSTM1. The description is as above. The gist of the method:
as §1

Assay [3] deals with A549-TUBA1B-RELA. The description is as above. The gist of the method: as §1
Assay [4] deals with HepG2-ACTB-RAB5A. The assay is described as above. An outline of the steps: as §1
Assay [5] relates to WPMY1-CANX-COX4. The description is as above. An outline of the steps:
as §1

Assay [6] relates to A549-ACTB-RAB5A. In words: phenotypically active (imaging signature differs from DMSO and reproducible) at any of 0.3-9 uM (binary (1 = active, 0 = inactive)); higher = active. The gist of the method:
as §1

In a further assay the test system is A549-CANX-COX4. The assay is described as above. An outline of the steps: as §1
Assay [7] concerns A549-GM130-SQSTM1. The description is as above. An outline of the steps: as §1
The next assay deals with A549-TP53BP1-CLTA. The assay is described as above. An outline of the steps: as §1
Assay [8] deals with A549-TUBA1B-RELA. The description is as above. The gist of the method:
as §1

The test system of assay [9] is HepG2-ACTB-RAB5A. The description is as above. An outline of the steps: as §1
The test system of another assay is HepG2-CANX-COX4. The assay is described as above. An outline of the steps: as §1
Another assay relates to HepG2-GM130-SQSTM1. The assay is described as above. An outline of the steps: as §1
The subject of a further assay is HepG2-TP53BP1-CLTA. Described as above. An outline of the steps:
as §1

Another assay has as its system HepG2-TUBA1B-RELA. The description is as above. An outline of the steps:
as §1

A further assay relates to WPMY1-ACTB-RAB5A. Described as above. The gist of the method: as §1
Assay [10] relates to WPMY1-CANX-COX4. Described as above. The gist of the method: as §1
Another assay deals with WPMY1-GM130-SQSTM1. The assay is described as above. An outline of the steps:
as §1

The subject of another assay is WPMY1-TP53BP1-CLTA. The description is as above. The gist of the method:
as §1

In the next assay the test system is WPMY1-TUBA1B-RELA. The assay is described as above. An outline of the steps:
as §1

For the compound `CN(C)CC(=O)Nc1ccc2[nH]c(=O)c3ccccc3c2c1` [PJ 34 hydrochloride], the “lowest phenotypically active concentration” value worked out at 9 µM in the assay with A549-ACTB-RAB5A [1]; 9 µM in the assay on A549-GM130-SQSTM1 [2]; 9 µM in the assay on A549-TUBA1B-RELA [3]; 9 µM in the assay on HepG2-ACTB-RAB5A [4]; 3 µM with WPMY1-CANX-COX4 [5]. In addition, the phenotypically active was 1 (active) in the assay on A549-ACTB-RAB5A [6]; 1 (active) with A549-CANX-COX4; 1 (active) in the assay on A549-GM130-SQSTM1 [7]; 0 (inactive) in the assay with A549-TP53BP1-CLTA; 1 (active) with A549-TUBA1B-RELA [8]; 1 (active) in the assay with HepG2-ACTB-RAB5A [9]. Also, the phenotypically active in the assay with HepG2-CANX-COX4, in the assay with HepG2-GM130-SQSTM1, in the assay with HepG2-TP53BP1-CLTA, in the assay with HepG2-TUBA1B-RELA, in the assay on WPMY1-ACTB-RAB5A and in the assay on WPMY1-CANX-COX4 [10] was 1 (active) each time. Also, the phenotypically active is 1 (active) in the assay on WPMY1-GM130-SQSTM1, 0 (inactive) in the assay on WPMY1-TP53BP1-CLTA and 1 (active) in the assay with WPMY1-TUBA1B-RELA.
In the case of `CCCCOc1c(C(=O)c2c(F)cc(C)cc2F)cnc2[nH]ncc12`, the “lowest phenotypically active concentration” value in the assay with A549-ACTB-RAB5A [1] is not above 0.3 µM; in the assay with A549-GM130-SQSTM1 [2], 1 µM; in the assay with A549-TUBA1B-RELA [3], not above 0.3 µM; in the assay on HepG2-ACTB-RAB5A [4], 3 µM; in the assay with WPMY1-CANX-COX4 [5], not above 0.3 µM. In addition, the phenotypically active with A549-ACTB-RAB5A [6] is 1 (active); in the assay on A549-CANX-COX4, 1 (active); with A549-GM130-SQSTM1 [7] it was 1 (active); in the assay with A549-TP53BP1-CLTA, 0 (inactive); in the assay with A549-TUBA1B-RELA [8] it was 1 (active); in the assay with HepG2-ACTB-RAB5A [9], 1 (active). Also, the phenotypically active was 0 (inactive) with HepG2-CANX-COX4; 1 (active) in the assay on HepG2-GM130-SQSTM1; 1 (active) in the assay on HepG2-TP53BP1-CLTA; 1 (active) in the assay with HepG2-TUBA1B-RELA; 1 (active) with WPMY1-ACTB-RAB5A; 1 (active) in the assay on WPMY1-CANX-COX4 [10]. Also, the phenotypically active is 0 (inactive) in the assay with WPMY1-GM130-SQSTM1, 0 (inactive) in the assay with WPMY1-TP53BP1-CLTA and 1 (active) in the assay on WPMY1-TUBA1B-RELA.
Regarding `O=c1cc(-c2ccccc2)oc2c(O)c(O)ccc12` [7,8-Dihydroxyflavone], the “lowest phenotypically active concentration” value in the assay on A549-ACTB-RAB5A [1], in the assay with A549-TUBA1B-RELA [3], with HepG2-ACTB-RAB5A [4] and with WPMY1-CANX-COX4 [5] was 9 µM each time. The phenotypically active was 1 (active) with A549-ACTB-RAB5A [6]; 1 (active) in the assay on A549-CANX-COX4; 0 (inactive) in the assay on A549-GM130-SQSTM1 [7]; 0 (inactive) in the assay on A549-TP53BP1-CLTA; 1 (active) in the assay with A549-TUBA1B-RELA [8]; 1 (active) with HepG2-ACTB-RAB5A [9]. Moreover, the phenotypically active in the assay on HepG2-CANX-COX4 was 1 (active); in the assay with HepG2-GM130-SQSTM1, 1 (active); in the assay on HepG2-TP53BP1-CLTA, 0 (inactive); with HepG2-TUBA1B-RELA, 0 (inactive); in the assay with WPMY1-ACTB-RAB5A, 1 (active); in the assay with WPMY1-CANX-COX4 [10], 1 (active). Also, the phenotypically active is 1 (active) in the assay on WPMY1-GM130-SQSTM1, 0 (inactive) in the assay with WPMY1-TP53BP1-CLTA and 1 (active) in the assay with WPMY1-TUBA1B-RELA.
As for `C=C1CC[C@@H]2[C@](C)(CO)[C@H](O)CC[C@@]2(C)[C@@H]1C/C=C1/C(=O)OC[C@H]1O` [Andrographolide], the “lowest phenotypically active concentration” value was 9 µM in the assay on A549-ACTB-RAB5A [1], 3 µM in the assay with A549-GM130-SQSTM1 [2], 9 µM in the assay on A549-TUBA1B-RELA [3] and 3 µM in the assay with HepG2-ACTB-RAB5A [4]. In addition, the phenotypically active with A549-ACTB-RAB5A [6] is 1 (active); in the assay with A549-CANX-COX4, 1 (active); in the assay on A549-GM130-SQSTM1 [7], 1 (active); in the assay with A549-TP53BP1-CLTA, 0 (inactive); with A549-TUBA1B-RELA [8], 1 (active); in the assay with HepG2-ACTB-RAB5A [9] it was 1 (active). The phenotypically active is 1 (active) in the assay on HepG2-CANX-COX4; 1 (active) in the assay with HepG2-GM130-SQSTM1; 1 (active) with HepG2-TP53BP1-CLTA; 1 (active) in the assay with HepG2-TUBA1B-RELA; 0 (inactive) in the assay on WPMY1-ACTB-RAB5A; 0 (inactive) with WPMY1-CANX-COX4 [10]. Also, the phenotypically active with WPMY1-GM130-SQSTM1 was 1 (active); in the assay on WPMY1-TP53BP1-CLTA it was 0 (inactive); in the assay with WPMY1-TUBA1B-RELA, 1 (active).
In the case of `C/C(=N/NC(=N)N)c1ccc(NC(=O)Nc2ccc(/C(C)=N/NC(=N)N)cc2)cc1`, the “lowest phenotypically active concentration” value in the assay on A549-ACTB-RAB5A [1] came out at 3 µM; in the assay on A549-GM130-SQSTM1 [2], 9 µM; in the assay on A549-TUBA1B-RELA [3], 3 µM; in the assay with HepG2-ACTB-RAB5A [4], 3 µM; with WPMY1-CANX-COX4 [5], 3 µM. In addition, the phenotypically active in the assay with A549-ACTB-RAB5A [6] is 1 (active); in the assay on A549-CANX-COX4, 1 (active); in the assay on A549-GM130-SQSTM1 [7], 1 (active); in the assay with A549-TP53BP1-CLTA, 0 (inactive); in the assay on A549-TUBA1B-RELA [8] it was 1 (active); with HepG2-ACTB-RAB5A [9], 1 (active). The phenotypically active in the assay on HepG2-CANX-COX4, in the assay on HepG2-GM130-SQSTM1, in the assay on HepG2-TP53BP1-CLTA, in the assay with HepG2-TUBA1B-RELA, in the assay with WPMY1-ACTB-RAB5A and in the assay on WPMY1-CANX-COX4 [10] was 1 (active) in each case. For the same compound, the phenotypically active is 1 (active) with WPMY1-GM130-SQSTM1, 0 (inactive) in the assay on WPMY1-TP53BP1-CLTA and 0 (inactive) in the assay on WPMY1-TUBA1B-RELA.
